Data from PubChem BioAssay (NCI).
The panel holds about 79,000 compounds, 15% with a hit somewhere; the sample as a whole holds those more often. Calls of active or inactive are those of the source. Rule as the data show it: active = growth inhibition above about 70%; inactive = the rest.

What was measured:
[1] = NCI Yeast Anticancer Drug Screen. Data for the rad50 strain (AID 155);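 also: 0% = growth of vehicle-only cultures of the same strain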; details: S. cerevisiae rad50 strain growth inhibition, stronger effect = higher value
How it was run: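 A DNA repair-deficient yeast mutant serves as the test organism; compound-induced growth inhibition is calculated against vehicle-treated cells.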

[2] = NCI Yeast Anticancer Drug Screen. Data for the mec2-1 strain (AID 157); details: S. cerevisiae mec2-1 strain, stronger effect = higher value
How it was run: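 Growth inhibition is read against vehicle-treated controls after compound exposure of the mec2-1 yeast strain, which is defective in DNA damage repair or cell cycle control.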

[3] = NCI Yeast Anticancer Drug Screen. Data for the sgs1 mgt1 strain (AID 161);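 also: 0% = growth of cultures given vehicle only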; details: S. cerevisiae sgs1 mgt1 strain, stronger effect = higher value
How it was run: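 Compounds are added to genetically altered yeast, and growth is compared with cultures given vehicle alone to give percent inhibition.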

[4] = NCI Yeast Anticancer Drug Screen. Data for the cln2 rad14 strain (AID 165);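 also: 0% = growth equal to vehicle treated cultures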; details: S. cerevisiae cln2 rad14 strain, stronger effect = higher value
How it was run: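 Growth inhibition, relative to vehicle-treated controls, is the read-out. The test organism is a yeast strain with defined genetic alterations, cln2 rad14.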

[5] = NCI Yeast Anticancer Drug Screen. Data for the bub3 strain (AID 167); details: S. cerevisiae bub3 mutant strain, stronger effect = higher value
How it was run: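 Inhibition values come from growth of compound-treated mutant yeast normalised to vehicle-treated controls.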

[6] = NCI Yeast Anticancer Drug Screen. Data for the mlh1 rad18 strain (AID 175); details: S. cerevisiae mlh1 rad18 strain growth inhibition, stronger effect = higher value
How it was run: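 Cells of a genetically altered yeast strain, deficient in DNA damage repair, were treated with compound. Their growth was then compared with that of vehicle-treated cultures to give inhibition.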

[7] = at 5.0 µM (retest, dose inferred, filed as 0.5)
[8] = at 50.0 µM (retest, dose inferred, filed as 5.0)

Measured: growth inhibition

CC(=O)Nc1ccc2c(c1)[nH]c(=O)c1cc(Cl)ccc12
inactive: [1]; [7] 60% | [2]; [7] 18% | [2]; [8] 63% | [2]; at 50.0 µM -1.45% | [3]; [7] 12% | [3]; at 50.0 µM 7.25% | [4]; [7] -20% | [4]; at 50.0 µM 0.95% | [5]; [7] 4% | [5]; [8] 7% | [5]; at 50.0 µM -7.95% | [6]; [7] 29% | [6]; at 50.0 µM 35.5%
active: [1]; [8] 96% | [1]; at 50.0 µM 82.8% | [3]; [8] 72% | [4]; [8] 76% | [6]; [8] 91%

Cn1c(-c2ccc(/C=N/NC(N)=NCCCCCCN=C(N)N/N=C/c3ccc(-c4c[n+]5ccccc5n4C)cc3)cc2)c[n+]2ccccc12
active: [1]; [7] 97% | [1]; [8] 98% | [1]; at 50.0 µM 98.2% | [2]; [7] 97% | [2]; [8] 98% | [2]; at 50.0 µM 96.8% | [3]; [7] 97% | [3]; [8] 98% | [3]; at 50.0 µM 97.2% | [4]; [7] 95% | [4]; [8] 98% | [4]; at 50.0 µM 89.3% | [5]; [7] 97% | [5]; [8] 99% | [5]; at 50.0 µM 97.3% | [6]; [7] 97% | [6]; [8] 98% | [6]; at 50.0 µM 97.7%

N#CSCc1c(Cl)cccc1Cl
inactive: [1]; [7] 57% | [1]; [8] 59% | [2]; [7] 40% | [2]; [8] 48% | [3]; [7] 18% | [4]; [7] 68% | [4]; at 50.0 µM 64.5% | [5]; [7] 64% | [6]; [7] 30% | [6]; [8] 48%
active: [1]; at 50.0 µM 81.7% | [2]; at 50.0 µM 75.8% | [3]; [8] 92% | [3]; at 50.0 µM 82.7% | [4]; [8] 94% | [5]; [8] 95% | [5]; at 50.0 µM 79.1% | [6]; at 50.0 µM 79.8%

CCOC(=O)/C(=C/c1ccccn1)C(=O)c1ccccc1
inactive: [1]; [7] 19% | [2]; [7] 18% | [3]; [7] 17% | [4]; [7] 39% | [5]; [7] 67% | [6]; [7] 53%
active: [1]; [8] 85% | [1]; at 50.0 µM 85.8% | [2]; [8] 93% | [2]; at 50.0 µM 85.7% | [3]; [8] 85% | [3]; at 50.0 µM 84.8% | [4]; [8] 85% | [4]; at 50.0 µM 76.7% | [5]; [8] 96% | [5]; at 50.0 µM 88.7% | [6]; [8] 94% | [6]; at 50.0 µM 79.6%

O=C([O-])c1ccc([I+]c2ccccc2)cc1
active: [2]; [8] 72% | [5]; [8] 79% | [6]; [8] 80% | [6]; at 50.0 µM 80.9%
inactive: [1]; [7] 9% | [1]; [8] 65% | [1]; at 50.0 µM 57% | [2]; [7] 8% | [2]; at 50.0 µM 41.8% | [3]; [7] 18% | [3]; [8] 67% | [3]; at 50.0 µM 48.1% | [4]; [7] 1% | [4]; [8] 47% | [4]; at 50.0 µM 65.7% | [5]; [7] 12% | [5]; at 50.0 µM 47% | [6]; [7] 10%

Cc1occc1C(=S)Nc1ccc(Cl)c(C(=O)OC(C)C2CC2)c1 (configuration not stated)
active: [3]; at 50.0 µM 78.8% | [4]; at 50.0 µM 81.5% | [5]; at 50.0 µM 77.1% | [6]; [8] 76%
inactive: [1]; [7] 9% | [1]; [8] 59% | [1]; at 50.0 µM 58.1% | [2]; [7] 16% | [2]; [8] 48% | [2]; at 50.0 µM 39.9% | [3]; [7] -1% | [3]; [8] 46% | [4]; [7] -5% | [4]; [8] 51% | [5]; [7] 6% | [5]; [8] 56% | [6]; [7] 12% | [6]; at 50.0 µM 63.5%

Cc1c(NC(=O)C(=O)N=NC(=O)c2ccncc2)c(O)c2ccccc2c1O
active: [1]; [8] 91% | [1]; at 50.0 µM 91% | [2]; [8] 90% | [2]; at 50.0 µM 93.5% | [3]; at 50.0 µM 91.9% | [4]; [8] 82% | [4]; at 50.0 µM 90.4% | [5]; [8] 96% | [5]; at 50.0 µM 91% | [6]; [8] 93% | [6]; at 50.0 µM 91.3%
inactive: [1]; [7] -15% | [2]; [7] -31% | [3]; [7] -5% | [3]; [8] 69% | [4]; [7] -24% | [5]; [7] 1% | [6]; [7] -6%

CC1C=C(COC(=O)Nc2ccccc2)ON1c1ccccc1 (configuration not stated)
active: [1]; [8] 97% | [1]; at 50.0 µM 98.2% | [2]; [8] 96% | [2]; at 50.0 µM 98% | [3]; [8] 97% | [3]; at 50.0 µM 98.2% | [4]; [8] 95% | [4]; at 50.0 µM 98.3% | [5]; [8] 93% | [5]; at 50.0 µM 98.5% | [6]; [8] 97% | [6]; at 50.0 µM 97.8%
inactive: [1]; [7] -2% | [2]; [7] -3% | [3]; [7] -2% | [4]; [7] -4% | [5]; [7] -8% | [6]; [7] -1%

Cc1ccc(N=C(N)NN=C(c2ccc(Cl)cc2)c2ccc(Cl)cc2)cc1
active: [2]; at 50.0 µM 98.5% | [4]; at 50.0 µM 98% | [5]; at 50.0 µM 97.2%
inactive: [1]; [7] 10% | [1]; [8] 67% | [1]; at 50.0 µM 65.7% | [2]; [7] 4% | [2]; [8] 38% | [3]; [7] 7% | [3]; [8] 35% | [3]; at 50.0 µM 57.6% | [4]; [7] 8% | [4]; [8] 22% | [5]; [7] 6% | [5]; [8] 24% | [6]; [7] 5% | [6]; [8] 38% | [6]; at 50.0 µM 50.3%
